Where “and” joins values, the source holds several entries; their conditions need not be identical. Identical values can stand only once. The whole screen tested about 360,000 compounds, of which about 4,200 (1.2%) were called active. This excerpt belongs to a sample that is enriched for actives. A number with no mark means an inactive call.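 Rule for the calls: active = mean replicate inhibition at least 60% with every replicate also reaching 60%; inconclusive = only one of the two criteria is met; inactive = mean below 60% and not all replicates reaching 60%.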
Assay: inhibitors of PAX8-driven TPO luciferase reporter, primary screen, RMG-I cells, single concentration (AID 652154);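 note: luciferase light reporting Pax8 driven TPO promoter activity; plate controls were median of neutral control wells for no effect and mitoxantrone controls for full effect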
Details: SteadyGlo, 24 h, at 12.6 µM, active compounds read high

Row | Structure (SMILES) | inhibition
1 | CSCCC(c1nnnn1C(C)(C)C)N1CCC(n2c(=O)[nH]c3ccccc32)CC1 (stereo not given) | 32.9%
2 | O=C(O)[C@H]1[C@H](CO)[C@H]2Cn3c(ccc(-c4ccccc4)c3=O)[C@@H]1N2S(=O)(=O)c1ccccc1F | -5.43%
3 | C/C=C/c1ccc(C2[C@@H]3CN(S(C)(=O)=O)C[C@H]2N3)cc1 (stereo not given in full) | 9.75%
4 | CCOc1ccc(-c2cc(C)[n+](CCN(CC)CC)c(-c3ccc(OCC)cc3)c2)cc1 | 87.4% (active)
5 | O=C(Cc1ccncc1)N1CCCCN2[C@@H](CO)[C@H](c3ccc(-c4ccncc4)cc3)[C@@H]2C1 | 6.85%
6 | CCOC(=O)[C@]12Cc3cc(OC)ccc3[C@H]1N(C(C)C)C(=O)c1ccccc12 | -13.7%
7 | COC(=O)C1=C(c2ccc(F)cc2OCc2ccccc2)C[C@@H]2CC[C@H]1N2C(=O)NCc1ccc2[nH]ccc2c1 | 89% (active)
8 | COC(=O)C1=C(c2ccc(F)cc2OCc2ccccc2)C[C@@H]2CC[C@H]1N2C(=O)NCc1ccc(Cl)cc1 | 24.6%
9 | O=C(Cc1cccnc1)N1CCCCN2[C@@H](CO)[C@H](c3ccc(C#CC4CCCC4)cc3)[C@@H]2C1 | -34.4%
10 | O=S(=O)(c1ccccc1)N1CCC2CCNC2C1 (stereo not given) | -15.4%
11 | O=C(O)[C@@H]1[C@@H](CO)[C@@H]2Cn3c(ccc(-c4ccccc4F)c3=O)[C@H]1N2C(=O)c1cccnc1 | -13.1%
12 | O=C(Cc1ccccn1)N1CCCCN2[C@@H](CO)[C@@H](c3ccc(C#Cc4ccccc4)cc3)[C@@H]2C1 | 9.59%
13 | O=C(Cc1ccccn1)N1CCCCN2[C@H](C1)[C@H](c1ccc(-c3ccccc3F)cc1)[C@@H]2CO | 19.2%
14 | Cc1cc(N2CCNC[C@@H]2C)ccc1N1CC[C@H](O)C1 | 1.43%
15 | O=C(Cc1ccncc1)N1CCCCN2[C@H](CO)[C@@H](c3ccc(C#CC4(O)CCCC4)cc3)[C@H]2C1 | -4.86%
16 | COC(=O)C[C@@H]1CC[C@@H]2NC[C@@H](O)COC[C@H]2O1 | 2.66%
17 | COC(=O)C1=C(c2ccc(F)cc2OCc2ccccc2)C[C@@H]2CC[C@H]1N2C(=O)NCc1ccc(OC)c(OC)c1 | 21.7%
18 | CC1=CC(=Cc2sc3ccccc3[n+]2C)C=C(C)O1 | 74.9% (active)
19 | COC(=O)C1=C(c2ccccc2OCc2ccccc2)C[C@@H]2CC[C@H]1N2C(=O)NCc1ccc(OC)cc1 | 15%
20 | C/C=C/c1ccc([C@H]2[C@H](CO)N3CCCCN(C(=O)Cc4ccncc4)C[C@@H]23)cc1 | 11.3%
21 | COC(=O)C1=C(c2ccc(F)cc2OCc2ccccc2)C[C@@H]2CC[C@H]1N2C(=O)NCc1ccc(C(C)(C)C)cc1 | 79% (active)
22 | OC[C@@H]1[C@H]2c3ccccc3NC[C@H]2N1Cc1cccnc1 | 2.56%
23 | O=C1NCN(c2ccccc2)C12CCN(C(c1cccs1)c1nnnn1C1CCCCC1)CC2 (stereo not given) | -2.94%
24 | COC(=O)C[C@H]1CC[C@H]2NC[C@@H](O)COC[C@@H]2O1 | 2.02% and -13.9%
25 | CS(=O)(=O)N1CCC2CCNC2C1 (stereo not given) | -27.9%
26 | O=C(Cc1ccncc1)N1CCCCN2[C@@H](CO)[C@H](c3ccc(C#CC4(O)CCCC4)cc3)[C@@H]2C1 | -6.83%
27 | CC(=CCOc1ccc2ccc(=O)oc2c1)C1=CC(=O)C(C)(C)O1 | 108% (active)
28 | CCCCCCCCCCCCn1ccc(=N)cc1 | 101% (active)
29 | COc1cccc(-c2ccc3n(c2=O)C[C@H]2[C@H](CO)[C@@H](C(=O)O)[C@@H]3N2C(=O)c2cnccn2)c1 | -1.69%
30 | CCOC(=O)[C@]12Cc3ccccc3[C@H]1N(C1CCCCC1)C(=O)c1cc(OC)ccc12 | 49.5%

— PubChem BioAssay AID652154 (Broad Institute, 2013)
